# According to PubChem BioAssay:
# Inconclusive results are not listed. Calls of active or inactive are those of the source.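 How the source made its calls, unless noted: active means Her2 level under about 52% in both replicate screens, with viability over 70% of control (limit read from the data); inconclusive means Her2 under the limit in one screen only, or viability under 70%; inactive means Her2 level above the set limit.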
# Columns and labels:
# [1] = reducers of endogenous Her2 protein level, primary screen, SKBR3 breast tumor cells, AlphaScreen, ATP viability (AID 461); conditions: 18-24 h, measured here: SKBR3 viability, ATP luminescence, at 10 µM;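 on Her2 level: lower value means less Her2 protein in the cells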;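 on viability: percent of carrier control wells set as 100% viability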
# [2] = biological target: Receptor tyrosine-protein kinase erbB-2 (Homo sapiens) (UniProt P04626); test: as above; conditions: 18-24 h, at 10 µM, stronger effect = lower value
# Chain of Receptor tyrosine-protein kinase erbB-2 (Homo sapiens) (P04626 whole entry, looked up): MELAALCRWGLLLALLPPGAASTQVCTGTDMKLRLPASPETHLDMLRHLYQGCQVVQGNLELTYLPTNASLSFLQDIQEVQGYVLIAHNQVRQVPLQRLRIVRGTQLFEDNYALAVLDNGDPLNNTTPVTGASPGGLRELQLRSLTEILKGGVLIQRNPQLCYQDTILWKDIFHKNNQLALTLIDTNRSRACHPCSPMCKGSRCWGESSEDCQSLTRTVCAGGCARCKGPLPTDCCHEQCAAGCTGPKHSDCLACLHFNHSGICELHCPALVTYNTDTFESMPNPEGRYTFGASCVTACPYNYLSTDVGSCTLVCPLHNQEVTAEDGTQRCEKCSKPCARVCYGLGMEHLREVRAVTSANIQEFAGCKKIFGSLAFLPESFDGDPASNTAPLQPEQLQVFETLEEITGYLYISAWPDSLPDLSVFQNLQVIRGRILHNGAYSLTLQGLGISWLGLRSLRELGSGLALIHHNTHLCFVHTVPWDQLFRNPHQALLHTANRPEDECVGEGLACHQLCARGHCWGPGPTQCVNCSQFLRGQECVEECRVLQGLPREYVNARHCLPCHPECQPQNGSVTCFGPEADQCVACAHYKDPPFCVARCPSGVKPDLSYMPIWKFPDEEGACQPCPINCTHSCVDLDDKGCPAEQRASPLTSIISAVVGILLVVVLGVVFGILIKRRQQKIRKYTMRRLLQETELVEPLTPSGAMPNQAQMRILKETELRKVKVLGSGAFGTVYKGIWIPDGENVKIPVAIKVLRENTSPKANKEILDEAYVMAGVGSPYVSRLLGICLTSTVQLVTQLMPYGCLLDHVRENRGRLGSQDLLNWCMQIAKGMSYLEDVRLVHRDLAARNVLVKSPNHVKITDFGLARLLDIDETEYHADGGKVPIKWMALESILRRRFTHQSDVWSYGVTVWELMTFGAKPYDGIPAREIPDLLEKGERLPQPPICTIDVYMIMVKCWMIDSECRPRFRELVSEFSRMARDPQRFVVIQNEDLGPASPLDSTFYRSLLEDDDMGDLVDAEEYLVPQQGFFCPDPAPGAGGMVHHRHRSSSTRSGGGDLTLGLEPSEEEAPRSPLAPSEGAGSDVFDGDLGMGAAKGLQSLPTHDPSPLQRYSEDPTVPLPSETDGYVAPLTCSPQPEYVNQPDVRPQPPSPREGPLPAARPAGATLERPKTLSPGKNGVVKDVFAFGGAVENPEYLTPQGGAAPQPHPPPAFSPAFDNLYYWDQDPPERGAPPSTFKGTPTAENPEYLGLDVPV
# [3] = SK-BR-3 cell growth inhibitors, pilot screen, 24 h, human (AID 572;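 active means viability at or below 10% of carrier control in both of two separate runs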;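 further: compound exposure lasted between 18 and 24 h rather than exactly 24 h; 100% = carrier-treated control wells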); conditions: SK-BR-3 viability, CellTiter-Glo luminescence, at 10 µM, stronger effect = lower value
# [4] = HUVEC growth inhibition – cell-based, human, primary screen (AID 575;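 active means viability at or below 30% in both replicate assays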;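 further: 100% = median of untreated cell wells with 0.1% DMSO on each plate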); conditions: HUVEC proliferation, CellTiter-Glo luminescence, 72 h; at 10 µM; stronger effect = lower value
# [5] = growth inhibitors of H69AR lung tumor, primary screen, human, duplicate replicates (AID 580;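 active means viability at or under a set limit in both replicates, limit being median viability minus 3 SD, cut at about 48% in these data, passing the limit was not always enough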;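 further: 100% = mean luminescence of untreated wells and 0% = no signal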); conditions: H69AR lung tumor cells viability, ATP luminescence, 72 h; at 10 µM; stronger effect = lower value
# [6] = reversal of MRP1-mediated doxorubicin resistance, pilot screen, H69AR cells, doxorubicin co-treatment (AID 601;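 active means viability loss from added drug above about 55%, and viability with drug at most 40%, in both replicates, limit read from the data, passing the limit was not always enough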); conditions: CellTiter-Glo, 72 h, at 10 µM; for differential viability (reversal): stronger effect = higher value
# [7] = 384-well plate pilot, post-Golgi transport modulator project, inhibition of yeast transport mutant growth (AID 636; in the data active means inhibition above about 31%); conditions: absorbance 615 nm, about 18 h, stronger effect = higher value
# [8] = growth suppression of yeast trafficking mutant, preliminary HTS, modulators of trafficking downstream of Golgi apparatus project, 1536-format plate, OD 615 nm (AID 637; in the data active means inhibition above about 30%); conditions: yeast transport mutant growth, absorbance 615 nm, 18 h; stronger effect = higher value
# [9] = OD615 S. cerevisiae growth inhibition, permissive medium, pilot counter-assay, permissive growth control for S. cerevisiae lifespan shortening project (AID 705;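 active means growth inhibition above 25% in both replicates, a cutoff set 3 SD above the mean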); conditions: OD615, 24 h, at 10 µM, stronger effect = higher value
# [10] = Restrictive medium S. cerevisiae growth inhibition, OD615, pilot screen of yeast lifespan reduction project, restrictive growth control (AID 706;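 active means growth inhibition above a set limit, 3 SD over mean compound inhibition, in both replicates, cut at about 43% in these data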;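 further: modified DeaD lifespan yeast strain shifted to restrictive glucose medium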); conditions: OD615, 48 h, at 10 µM, stronger effect = higher value
# [11] = growth suppression of beta-catenin knockout HCT116, pilot screen, human colon tumor cells (AID 823;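 active means cell viability at or below a set limit in both duplicate runs, the limit being the all-compound median minus 4 SD, cut at about 23% in these data, passing the limit was not always enough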;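 further: 0% = wells killed by 20 µM Hyamine and 100% = untreated DMSO cell wells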); conditions: CellTiter-Glo, 60 h, at 10 µM, stronger effect = lower value
# [12] = growth suppression of PTEN-deleted HCT116, pilot screen, cell-based, HCT116 clonal line, CellTiter-Glo (AID 824;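 active means viability at or below 27.92% in each of two runs, the all-compound median minus 4 SD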;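 further: 0% = 20 µM Hyamine control and 100% = vehicle cell control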); conditions: 60 h, at 10 µM, stronger effect = lower value
# [13] = inhibitors of the yeast RAM network, pilot screen, dse1pr::URA3 reporter, 5-FOA selection (AID 869;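 active means inhibition over a set limit, the all-compound mean plus 3 SD, in both replicate runs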;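 further: 0% = DMSO wells with no growth and 100% = 10 µM 1-NA-PP1 with full growth; RAM network block rescues cells from 5-FOA so hits raise OD615 growth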); conditions: S. cerevisiae dse1pr::URA3 5-FOA growth, OD615, 2 d; at 10 µM; stronger effect = higher value; strain carries analog-sensitive mutant Cbk1 kinase
# [14] = RAM signaling pathway blockade in yeast – S. cerevisiae, Pdr1DBD-CYC8 efflux-inhibited sensitized strain, primary screen (AID 1298;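 active means RAM network inhibition above 8.4% in each of two replicates, 3 SD over the compound average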;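 further: 0% = DMSO untreated cells without growth and 100% = 10 µM 1-NA-PP1 full growth; higher means more yeast growth rescued from 5-FOA killing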); conditions: S. cerevisiae cbk1-as DSE1-URA3 strain, 5-FOA growth OD615, 2 d; at 50 µM; stronger effect = higher value
# [15] = viability gain of MRP-1-high H69AR cells under doxorubicin, pilot screen, MRP-1 activator project, CellTiter-Glo, duplicate (AID 807;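 active means viability increase at or above a cutoff of the median across tested compounds plus 3 SD, cut at about 8.5% in these data, passing the limit was not always enough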;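 further: compound pretreatment 18-22 h then 72 h combined with doxorubicin; 0% = doxorubicin alone and 100% = vehicle without doxorubicin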); conditions: H69AR viability with doxorubicin, CellTiter-Glo luminescence; at 10 µM; stronger effect = higher value
# [16] = H69AR cells + 2 uM doxorubicin, measured here: viability with 2 uM doxorubicin, stronger effect = lower value
# [17] = H69AR cells, compound alone cytotoxicity
Compound,viability [1],Her2 level [2],viability [3],viability [4],viability [5],differential viability (reversal) ([6]; H69AR cells + 2 uM doxorubicin),"viability [6, 16]","viability [6, 17]",inhibition [7],inhibition [8],growth inhibition [9],growth inhibition [10],viability [11],viability [12],inhibition [13],RAM network inhibition [14],viability increase [15]
Cc1ccc(C(=O)CSc2n[nH]c(-c3ccco3)n2)cc1C,106%,104% (inactive),106% (inactive),99.2% (inactive),101% (inactive),-3.95% (inactive),105%,101%,-4.68% (inactive),-4.67% (inactive),-13.8% (inactive),3.79% (inactive),101% (inactive),107% (inactive),0.765% (inactive),0.94% (inactive),–
C/C=C/COC(=O)c1[nH]c2c(c1C)C(=O)CC(c1ccc(N(C)C)cc1)C2 (stereo not given),92%,94% (inactive),92% (inactive),62.4% (inactive),–,-30.1% (inactive),72.1%,41.9%,2% (inactive),49.8% (active),-10.2% (inactive),-9.05% (inactive),60.6% (inactive),66.6% (inactive),1.9% (inactive),4.88% (inactive),-2.69% (inactive)
CNC(=O)c1ccsc1NC(=O)CN1C(=O)CCC1=O,90%,94% (inactive),90% (inactive),96.8% (inactive),–,-22.5% (inactive),80.5%,58%,-3.47% (inactive),-0.67% (inactive),-11.5% (inactive),0.46% (inactive),104% (inactive),98.9% (inactive),1.65% (inactive),1.73% (inactive),-6.24% (inactive)
CSc1ccccc1NC(=O)C1CCCO1 (stereo not given),97.5%,110% (inactive),97.5% (inactive),102% (inactive),93.9% (inactive),-0.325% (inactive),94.2%,93.9%,1.73% (inactive),-6.03% (inactive),-8.35% (inactive),-0.95% (inactive),–,98.6% (inactive),0.11% (inactive),2.42% (inactive),-2.61% (inactive)
Oc1cccc(C=NCc2ccccc2)c1O,78%,82.5% (inactive),78% (inactive),67.3% (inactive),–,-26% (inactive),77%,51%,-0.39% (inactive),-0.5% (inactive),83.7% (active),97.5% (active),71% (inactive),72.2% (inactive),-0.21% (inactive),-1.18% (inactive),-3.97% (inactive)
CCn1c2ccccc2c2cc(Nc3cc(C)nc4ncnn34)ccc21,93%,49% (active),93% (inactive),18.1% (active),29.4% (active),-28% (inactive),57.4%,29.4%,-1.6% (inactive),0% (inactive),–,72.4% (active),–,12.2% (active),-0.255% (inactive),-1.23% (inactive),-7.76% (inactive)
CC1CCN(Cc2ccc(NC(=O)C3CCN(c4nnc(-n5cccc5)s4)CC3)cc2)CC1,86.5%,90.5% (inactive),86.5% (inactive),4.64% (active),78.5% (inactive),-1.01% (inactive),79.5%,78.5%,-4.27% (inactive),1.33% (inactive),3.76% (inactive),2.38% (inactive),–,–,0.695% (inactive),4.34% (inactive),-2.95% (inactive)
CCOC(=O)c1cc2c(=O)n3ccccc3nc2n(CCCOC)c1=NC(C)=O,90%,94.5% (inactive),90% (inactive),109% (inactive),94.2% (inactive),26.5% (inactive),67.7%,94.2%,-5.48% (inactive),-0.48% (inactive),-6.91% (inactive),-0.22% (inactive),–,100% (inactive),1.38% (inactive),6.83% (inactive),-4.92% (inactive)
CCOc1ccc(N(CC(=O)Nc2cccc(OC)c2)S(=O)(=O)c2c(C)noc2C)cc1,91.5%,95% (inactive),91.5% (inactive),72.4% (inactive),–,-16.7% (inactive),76.3%,59.6%,-4.4% (inactive),-7.38% (inactive),-11.5% (inactive),3.05% (inactive),71.8% (inactive),70.9% (inactive),-0.41% (inactive),4.24% (inactive),-4.75% (inactive)
CCOC(=O)CCCOC(=O)c1ccc(S(=O)(=O)N(C)C)cc1,95%,84.5% (inactive),95% (inactive),88.7% (inactive),100% (inactive),1.72% (inactive),98.7%,100%,-6.49% (inactive),2.79% (inactive),-13.7% (inactive),-2.25% (inactive),–,89.6% (inactive),1.5% (inactive),4.96% (inactive),-2% (inactive)
COc1ccc(CCn2c(-c3ccco3)nc3ccccc3c2=O)cc1OC,73%,89% (inactive),73% (inactive),84.3% (inactive),–,-29.2% (inactive),82.1%,52.8%,-5.95% (inactive),-0.49% (inactive),-7.24% (inactive),-21.7% (inactive),54.5% (inactive),57.1% (inactive),0.935% (inactive),5.3% (inactive),-3.68% (inactive)
Cc1ccc(C)c(N2CCN(C(=O)c3cc4ccccn4n3)CC2)c1,91%,85% (inactive),91% (inactive),90.1% (inactive),99.8% (inactive),–,–,–,-4.74% (inactive),8.33% (inactive),-8.86% (inactive),0.2% (inactive),91.7% (inactive),92.5% (inactive),0.805% (inactive),10.8% (inactive),-2.11% (inactive)
Cc1ccc2oc(=O)c3cnn(CC(=O)N4CCCCC4C)c3c2c1 (stereo not given),91.5%,108% (inactive),91.5% (inactive),103% (inactive),89.2% (inactive),–,–,–,-0.27% (inactive),2.62% (inactive),-9.82% (inactive),-6.86% (inactive),84.1% (inactive),87.1% (inactive),3.4% (inactive),0.87% (inactive),-3.34% (inactive)
Cc1noc(/C=C/N(C)C)c1S(=O)(=O)N1CCCC(C(=O)N2CCCCC2)C1 (stereo not given),84%,97% (inactive),84% (inactive),95.9% (inactive),97.3% (inactive),-3.44% (inactive),101%,97.3%,1.07% (inactive),-7.21% (inactive),4.08% (inactive),5.73% (inactive),87.4% (inactive),85.2% (inactive),1.34% (inactive),5.03% (inactive),–
CCOc1ccccc1C1CC(c2ccc(Br)cc2)Nc2nc(N)nn21 (stereo not given),91.5%,102% (inactive),91.5% (inactive),63.3% (inactive),25.7% (active),-45.9% (inactive),71.6%,25.7%,-2.13% (inactive),0.16% (inactive),9.24% (inactive),–,69.3% (inactive),73.2% (inactive),2.62% (inactive),4.4% (inactive),-2.25% (inactive)
CC1CCc2nn(CC(=O)N3CCN(C(=O)c4ccco4)CC3)cc2C1 (stereo not given),79.5%,95.5% (inactive),79.5% (inactive),119% (inactive),91.6% (inactive),11.8% (inactive),79.8%,91.6%,0% (inactive),2.67% (inactive),-0.485% (inactive),5.38% (inactive),104% (inactive),97.9% (inactive),3.15% (inactive),7.21% (inactive),–
CC(C)CC1NC2(C(=O)N(C)c3ccccc32)C2C(=O)N(C(C)C)C(=O)C12 (stereo not given),86.5%,110% (inactive),86.5% (inactive),83.3% (inactive),99.1% (inactive),–,–,–,-1.73% (inactive),-0.33% (inactive),4.83% (inactive),6.6% (inactive),103% (inactive),103% (inactive),1.11% (inactive),2.88% (inactive),-1.13% (inactive)
CCN1CCN(c2ncnc3c2cnn3-c2ccc(C)cc2C)CC1,85.5%,96% (inactive),85.5% (inactive),99.8% (inactive),73.7% (inactive),–,–,–,-6.4% (inactive),7.7% (inactive),-5.99% (inactive),-11% (inactive),85.1% (inactive),81.6% (inactive),0.395% (inactive),0.63% (inactive),-6.88% (inactive)
CCn1c(NC(=O)c2cccc(Cn3cc(Cl)cn3)c2)nc2ccccc21,93.5%,75% (inactive),93.5% (inactive),69% (inactive),–,-8.54% (inactive),65.1%,56.5%,-0.53% (inactive),0.16% (inactive),-10.1% (inactive),7.82% (inactive),40.3% (inactive),40.1% (inactive),0.95% (inactive),4.07% (inactive),-0.12% (inactive)
O=C(Cn1ncc2c1-c1ccccc1OC2)N1CCc2ccccc21,83.5%,100% (inactive),83.5% (inactive),96.2% (inactive),84.3% (inactive),-0.91% (inactive),85.2%,84.3%,0.51% (inactive),-5.33% (inactive),–,-6.7% (inactive),93.4% (inactive),88.4% (inactive),-0.23% (inactive),6.41% (inactive),-0.77% (inactive)
